Reference: the supplement of paper PMC11732987, “Enantioselective OTUD7B fragment discovery through chemoproteomics screening and high-throughput optimisation” (Communications Chemistry, 2025)

Experiments:
Test in all cases: log2 ratio of Biotin-Ahx-Ub-VS probe labelling (fragment/DMSO); higher = less target engagement (more negative = stronger competition), active = hit call of the paper (q ≤ 0.05, log2 ratio ≤ -1)
Details in all cases: compound concentration: 200 uM; treatment time: 3 h
[1] = target: T1, USP42 (UniProt Q9H9J4)
T1 sequence (whole entry): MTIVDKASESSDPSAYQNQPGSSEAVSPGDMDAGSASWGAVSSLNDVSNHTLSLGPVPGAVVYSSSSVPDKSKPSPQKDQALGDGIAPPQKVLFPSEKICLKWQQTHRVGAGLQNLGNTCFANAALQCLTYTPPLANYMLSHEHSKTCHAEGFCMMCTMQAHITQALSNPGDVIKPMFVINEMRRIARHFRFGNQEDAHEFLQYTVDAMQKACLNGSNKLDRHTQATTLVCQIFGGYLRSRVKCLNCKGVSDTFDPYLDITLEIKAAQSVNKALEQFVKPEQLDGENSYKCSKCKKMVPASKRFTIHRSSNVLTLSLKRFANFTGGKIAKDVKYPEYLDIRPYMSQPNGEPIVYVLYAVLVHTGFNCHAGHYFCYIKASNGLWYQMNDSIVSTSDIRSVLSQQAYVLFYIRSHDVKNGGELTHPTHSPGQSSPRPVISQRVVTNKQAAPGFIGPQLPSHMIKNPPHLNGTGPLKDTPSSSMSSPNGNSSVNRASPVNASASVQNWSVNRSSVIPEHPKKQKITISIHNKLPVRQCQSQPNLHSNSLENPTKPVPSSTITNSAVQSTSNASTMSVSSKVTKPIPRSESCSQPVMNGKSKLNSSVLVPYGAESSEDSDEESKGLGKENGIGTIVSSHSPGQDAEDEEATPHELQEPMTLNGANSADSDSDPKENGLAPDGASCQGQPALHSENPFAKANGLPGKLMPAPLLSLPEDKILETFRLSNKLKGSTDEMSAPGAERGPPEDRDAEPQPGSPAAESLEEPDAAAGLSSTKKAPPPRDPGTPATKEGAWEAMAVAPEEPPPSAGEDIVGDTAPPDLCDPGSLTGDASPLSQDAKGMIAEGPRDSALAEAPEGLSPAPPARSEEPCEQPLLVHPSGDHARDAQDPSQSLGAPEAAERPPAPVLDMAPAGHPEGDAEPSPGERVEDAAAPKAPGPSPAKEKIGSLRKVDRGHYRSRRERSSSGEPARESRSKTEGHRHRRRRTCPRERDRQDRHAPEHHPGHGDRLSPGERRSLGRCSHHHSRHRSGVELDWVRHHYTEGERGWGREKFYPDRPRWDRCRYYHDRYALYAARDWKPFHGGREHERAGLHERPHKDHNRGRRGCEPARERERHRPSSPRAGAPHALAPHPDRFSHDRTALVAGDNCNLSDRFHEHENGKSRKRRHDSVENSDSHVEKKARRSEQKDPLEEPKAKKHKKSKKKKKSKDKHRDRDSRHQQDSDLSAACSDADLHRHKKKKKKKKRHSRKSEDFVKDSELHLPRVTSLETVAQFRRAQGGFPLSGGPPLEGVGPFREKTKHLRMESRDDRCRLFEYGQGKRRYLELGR
Method in brief: (§1)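 HEK293T lysate (495 µg per sample, in Tris/CHAPS/IGEPAL buffer with protease inhibitors) was treated in triplicate with fragment at 200 µM or with DMSO for 3 h. It was then treated with Biotin-Ahx-Ub-VS (0.5 µM final) for 1 h. Labelled DUBs were NeutrAvidin-enriched, digested with LysC and trypsin, and run by diaPASEF LC-MS/MS. Spectronaut label-free quantities were global-median-normalised. Values are average log2 ratios fragment/DMSO by unpaired t-test, using proteins with ≥2 unique peptides.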

[2] = target: USP46 (UniProt P62068)
Method in brief: as §1

[3] = target: T2, USP47 (UniProt Q96K76)
T2 sequence (whole entry): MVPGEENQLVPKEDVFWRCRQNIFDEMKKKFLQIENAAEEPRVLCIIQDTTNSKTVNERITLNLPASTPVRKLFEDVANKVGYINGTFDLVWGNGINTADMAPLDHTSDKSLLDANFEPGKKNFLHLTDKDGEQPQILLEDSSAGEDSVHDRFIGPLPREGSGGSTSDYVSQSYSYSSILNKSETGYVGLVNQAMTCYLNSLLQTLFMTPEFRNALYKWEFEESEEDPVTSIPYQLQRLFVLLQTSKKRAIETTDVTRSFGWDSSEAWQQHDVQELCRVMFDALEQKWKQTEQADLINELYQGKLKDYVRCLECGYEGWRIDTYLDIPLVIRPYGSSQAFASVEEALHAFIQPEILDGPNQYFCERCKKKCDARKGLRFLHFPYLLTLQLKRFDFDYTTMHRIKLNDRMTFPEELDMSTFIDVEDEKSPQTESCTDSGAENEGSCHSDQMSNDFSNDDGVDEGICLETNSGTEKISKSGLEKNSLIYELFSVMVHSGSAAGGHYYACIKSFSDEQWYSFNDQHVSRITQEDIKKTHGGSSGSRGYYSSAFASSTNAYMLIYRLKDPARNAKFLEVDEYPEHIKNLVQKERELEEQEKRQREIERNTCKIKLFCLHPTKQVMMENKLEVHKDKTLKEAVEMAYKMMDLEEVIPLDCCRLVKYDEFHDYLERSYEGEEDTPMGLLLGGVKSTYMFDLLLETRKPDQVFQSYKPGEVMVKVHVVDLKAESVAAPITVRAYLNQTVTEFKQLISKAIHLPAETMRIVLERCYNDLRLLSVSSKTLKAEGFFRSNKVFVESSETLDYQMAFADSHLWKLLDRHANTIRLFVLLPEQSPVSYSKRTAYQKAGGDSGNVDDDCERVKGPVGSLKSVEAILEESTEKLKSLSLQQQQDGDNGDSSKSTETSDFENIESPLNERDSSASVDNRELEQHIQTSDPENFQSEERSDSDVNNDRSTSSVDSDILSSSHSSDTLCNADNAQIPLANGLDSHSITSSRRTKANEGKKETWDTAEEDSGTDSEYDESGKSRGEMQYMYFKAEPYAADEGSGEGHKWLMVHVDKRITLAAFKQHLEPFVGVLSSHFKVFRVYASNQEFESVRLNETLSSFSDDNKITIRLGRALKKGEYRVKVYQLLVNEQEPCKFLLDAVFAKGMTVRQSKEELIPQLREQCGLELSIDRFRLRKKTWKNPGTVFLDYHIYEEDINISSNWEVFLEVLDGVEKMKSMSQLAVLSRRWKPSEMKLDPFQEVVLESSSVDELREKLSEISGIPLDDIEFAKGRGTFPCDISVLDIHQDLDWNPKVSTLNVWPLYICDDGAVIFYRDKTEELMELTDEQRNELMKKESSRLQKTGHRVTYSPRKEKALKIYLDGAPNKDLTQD
Method in brief: as §1

[4] = target: T3, USP48 (UniProt Q86UV5)
T3 sequence (whole entry): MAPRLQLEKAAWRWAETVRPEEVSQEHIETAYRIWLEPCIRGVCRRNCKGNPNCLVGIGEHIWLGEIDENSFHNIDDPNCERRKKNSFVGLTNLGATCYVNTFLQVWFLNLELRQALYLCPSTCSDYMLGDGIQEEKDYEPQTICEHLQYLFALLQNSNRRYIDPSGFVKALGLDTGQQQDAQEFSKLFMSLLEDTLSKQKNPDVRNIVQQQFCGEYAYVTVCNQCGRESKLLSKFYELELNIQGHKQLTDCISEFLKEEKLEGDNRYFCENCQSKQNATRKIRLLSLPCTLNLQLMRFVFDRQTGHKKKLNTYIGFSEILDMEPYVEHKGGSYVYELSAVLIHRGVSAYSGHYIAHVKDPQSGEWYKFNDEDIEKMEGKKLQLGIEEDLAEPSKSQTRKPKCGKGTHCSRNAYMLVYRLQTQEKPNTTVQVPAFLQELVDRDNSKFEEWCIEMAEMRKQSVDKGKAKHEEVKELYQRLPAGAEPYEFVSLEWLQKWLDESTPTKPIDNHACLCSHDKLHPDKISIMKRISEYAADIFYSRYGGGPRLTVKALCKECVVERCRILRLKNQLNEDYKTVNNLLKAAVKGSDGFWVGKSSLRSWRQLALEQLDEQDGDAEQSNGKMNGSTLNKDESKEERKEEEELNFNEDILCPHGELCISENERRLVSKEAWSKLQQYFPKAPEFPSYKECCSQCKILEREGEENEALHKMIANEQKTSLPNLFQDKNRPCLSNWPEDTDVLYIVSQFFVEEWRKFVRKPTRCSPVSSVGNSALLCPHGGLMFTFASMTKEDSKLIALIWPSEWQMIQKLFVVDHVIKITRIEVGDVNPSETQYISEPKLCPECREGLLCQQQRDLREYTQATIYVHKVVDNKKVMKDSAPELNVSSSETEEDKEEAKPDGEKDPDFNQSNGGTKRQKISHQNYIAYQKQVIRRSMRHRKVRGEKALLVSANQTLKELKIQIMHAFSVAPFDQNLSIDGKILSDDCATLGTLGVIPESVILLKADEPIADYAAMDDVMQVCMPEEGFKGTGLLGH
Method in brief: as §1

[5] = target: T4, USP5 (UniProt P45974)
T4 sequence (whole entry): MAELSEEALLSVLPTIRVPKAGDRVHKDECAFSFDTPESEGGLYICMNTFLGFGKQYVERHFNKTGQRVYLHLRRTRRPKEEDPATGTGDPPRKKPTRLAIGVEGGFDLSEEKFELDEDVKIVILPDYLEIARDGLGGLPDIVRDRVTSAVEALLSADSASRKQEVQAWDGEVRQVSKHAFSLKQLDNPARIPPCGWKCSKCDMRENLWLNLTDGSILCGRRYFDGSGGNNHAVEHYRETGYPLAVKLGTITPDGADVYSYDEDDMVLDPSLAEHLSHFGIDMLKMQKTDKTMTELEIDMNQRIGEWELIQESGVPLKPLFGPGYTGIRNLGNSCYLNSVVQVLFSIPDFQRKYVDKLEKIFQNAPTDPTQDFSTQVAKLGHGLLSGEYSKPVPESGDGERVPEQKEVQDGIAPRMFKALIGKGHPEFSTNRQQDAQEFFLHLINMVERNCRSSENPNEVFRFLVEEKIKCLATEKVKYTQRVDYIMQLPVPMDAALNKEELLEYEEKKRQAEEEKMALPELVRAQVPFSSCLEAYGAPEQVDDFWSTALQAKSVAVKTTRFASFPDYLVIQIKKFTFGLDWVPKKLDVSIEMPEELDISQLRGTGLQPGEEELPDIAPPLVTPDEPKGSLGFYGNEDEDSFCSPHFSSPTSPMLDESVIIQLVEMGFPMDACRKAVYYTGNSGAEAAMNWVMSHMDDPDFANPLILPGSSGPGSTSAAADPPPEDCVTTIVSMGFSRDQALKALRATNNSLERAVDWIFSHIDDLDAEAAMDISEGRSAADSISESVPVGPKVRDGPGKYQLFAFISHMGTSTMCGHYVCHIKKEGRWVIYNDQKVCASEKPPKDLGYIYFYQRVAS
Method in brief: as §1

[6] = target: USP54 (UniProt Q70EL1)
Method in brief: as §1

[7] = target: USP7 (UniProt Q93009)
Method in brief: as §1

[8] = target: T5, USP8 (UniProt P40818)
T5 sequence (whole entry): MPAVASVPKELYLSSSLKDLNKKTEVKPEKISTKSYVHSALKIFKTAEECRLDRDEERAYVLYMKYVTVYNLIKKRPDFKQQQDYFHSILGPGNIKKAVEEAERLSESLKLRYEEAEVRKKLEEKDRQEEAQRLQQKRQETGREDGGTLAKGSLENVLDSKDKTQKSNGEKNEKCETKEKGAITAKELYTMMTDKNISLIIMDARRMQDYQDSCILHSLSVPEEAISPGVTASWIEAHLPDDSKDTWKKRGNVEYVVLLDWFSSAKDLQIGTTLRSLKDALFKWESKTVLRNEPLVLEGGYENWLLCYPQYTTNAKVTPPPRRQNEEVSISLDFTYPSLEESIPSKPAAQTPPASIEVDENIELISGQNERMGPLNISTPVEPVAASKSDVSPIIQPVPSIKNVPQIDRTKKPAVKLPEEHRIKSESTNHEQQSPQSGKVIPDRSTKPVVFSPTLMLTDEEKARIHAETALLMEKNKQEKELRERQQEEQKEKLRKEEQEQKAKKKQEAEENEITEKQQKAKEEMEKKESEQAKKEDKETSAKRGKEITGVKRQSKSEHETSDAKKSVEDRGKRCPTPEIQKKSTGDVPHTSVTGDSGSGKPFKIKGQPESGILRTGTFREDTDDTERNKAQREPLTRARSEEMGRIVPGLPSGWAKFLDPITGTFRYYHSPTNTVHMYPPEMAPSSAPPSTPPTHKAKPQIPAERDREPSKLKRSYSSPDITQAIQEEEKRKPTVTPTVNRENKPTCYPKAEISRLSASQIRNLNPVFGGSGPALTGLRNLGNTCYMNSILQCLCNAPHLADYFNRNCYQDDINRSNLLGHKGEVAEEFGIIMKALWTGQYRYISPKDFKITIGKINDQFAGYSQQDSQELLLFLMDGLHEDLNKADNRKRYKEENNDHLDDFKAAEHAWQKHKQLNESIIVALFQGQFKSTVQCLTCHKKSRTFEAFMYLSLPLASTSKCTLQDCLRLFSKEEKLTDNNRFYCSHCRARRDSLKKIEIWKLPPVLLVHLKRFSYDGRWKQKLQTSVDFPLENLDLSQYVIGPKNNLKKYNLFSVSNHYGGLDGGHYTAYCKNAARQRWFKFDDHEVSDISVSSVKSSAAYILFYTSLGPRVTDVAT
Method in brief: as §1

Measured: log2 ratio of Biotin-Ahx-Ub-VS probe labelling

Chain of USP46 (P62068 whole entry): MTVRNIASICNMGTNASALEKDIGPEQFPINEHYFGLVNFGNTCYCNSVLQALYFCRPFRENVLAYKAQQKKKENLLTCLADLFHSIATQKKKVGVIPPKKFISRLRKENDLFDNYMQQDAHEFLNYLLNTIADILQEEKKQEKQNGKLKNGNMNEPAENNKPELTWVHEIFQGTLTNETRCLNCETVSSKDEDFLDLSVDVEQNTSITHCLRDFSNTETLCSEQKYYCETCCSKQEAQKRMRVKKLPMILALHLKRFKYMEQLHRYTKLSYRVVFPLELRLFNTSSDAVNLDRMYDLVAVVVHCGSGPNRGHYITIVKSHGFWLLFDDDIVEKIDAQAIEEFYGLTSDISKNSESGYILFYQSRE
Chain of USP7 (Q93009 whole entry, looked up): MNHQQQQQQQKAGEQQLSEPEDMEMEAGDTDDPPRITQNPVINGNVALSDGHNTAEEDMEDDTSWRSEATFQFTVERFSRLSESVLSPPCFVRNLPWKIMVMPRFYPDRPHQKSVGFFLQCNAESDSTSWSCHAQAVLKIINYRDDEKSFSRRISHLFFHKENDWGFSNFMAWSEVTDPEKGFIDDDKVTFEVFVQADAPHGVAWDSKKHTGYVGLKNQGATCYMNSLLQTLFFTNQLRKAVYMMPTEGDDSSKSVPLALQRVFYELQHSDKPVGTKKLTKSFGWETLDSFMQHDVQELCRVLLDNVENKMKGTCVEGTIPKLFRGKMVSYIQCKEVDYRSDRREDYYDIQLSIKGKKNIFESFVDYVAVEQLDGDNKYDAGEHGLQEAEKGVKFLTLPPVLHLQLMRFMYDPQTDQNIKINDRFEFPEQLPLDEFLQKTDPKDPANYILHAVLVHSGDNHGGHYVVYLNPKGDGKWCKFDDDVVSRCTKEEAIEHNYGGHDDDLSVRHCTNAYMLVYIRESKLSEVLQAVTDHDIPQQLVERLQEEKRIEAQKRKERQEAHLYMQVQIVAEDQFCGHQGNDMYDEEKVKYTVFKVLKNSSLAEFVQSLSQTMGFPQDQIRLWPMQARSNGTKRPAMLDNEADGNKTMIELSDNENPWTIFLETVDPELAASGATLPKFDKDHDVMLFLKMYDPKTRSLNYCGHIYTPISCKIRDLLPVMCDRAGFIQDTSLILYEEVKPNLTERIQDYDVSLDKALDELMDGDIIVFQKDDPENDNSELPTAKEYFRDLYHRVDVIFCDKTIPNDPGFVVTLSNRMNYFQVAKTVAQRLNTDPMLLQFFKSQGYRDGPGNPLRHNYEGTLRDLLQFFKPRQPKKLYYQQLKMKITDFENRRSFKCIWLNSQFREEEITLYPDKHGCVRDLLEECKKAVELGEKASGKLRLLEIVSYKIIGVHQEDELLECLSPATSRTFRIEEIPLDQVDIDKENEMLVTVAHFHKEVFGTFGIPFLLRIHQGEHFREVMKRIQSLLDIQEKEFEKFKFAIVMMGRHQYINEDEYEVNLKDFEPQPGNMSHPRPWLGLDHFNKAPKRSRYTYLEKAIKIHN
Chain of USP54 (Q70EL1 whole entry): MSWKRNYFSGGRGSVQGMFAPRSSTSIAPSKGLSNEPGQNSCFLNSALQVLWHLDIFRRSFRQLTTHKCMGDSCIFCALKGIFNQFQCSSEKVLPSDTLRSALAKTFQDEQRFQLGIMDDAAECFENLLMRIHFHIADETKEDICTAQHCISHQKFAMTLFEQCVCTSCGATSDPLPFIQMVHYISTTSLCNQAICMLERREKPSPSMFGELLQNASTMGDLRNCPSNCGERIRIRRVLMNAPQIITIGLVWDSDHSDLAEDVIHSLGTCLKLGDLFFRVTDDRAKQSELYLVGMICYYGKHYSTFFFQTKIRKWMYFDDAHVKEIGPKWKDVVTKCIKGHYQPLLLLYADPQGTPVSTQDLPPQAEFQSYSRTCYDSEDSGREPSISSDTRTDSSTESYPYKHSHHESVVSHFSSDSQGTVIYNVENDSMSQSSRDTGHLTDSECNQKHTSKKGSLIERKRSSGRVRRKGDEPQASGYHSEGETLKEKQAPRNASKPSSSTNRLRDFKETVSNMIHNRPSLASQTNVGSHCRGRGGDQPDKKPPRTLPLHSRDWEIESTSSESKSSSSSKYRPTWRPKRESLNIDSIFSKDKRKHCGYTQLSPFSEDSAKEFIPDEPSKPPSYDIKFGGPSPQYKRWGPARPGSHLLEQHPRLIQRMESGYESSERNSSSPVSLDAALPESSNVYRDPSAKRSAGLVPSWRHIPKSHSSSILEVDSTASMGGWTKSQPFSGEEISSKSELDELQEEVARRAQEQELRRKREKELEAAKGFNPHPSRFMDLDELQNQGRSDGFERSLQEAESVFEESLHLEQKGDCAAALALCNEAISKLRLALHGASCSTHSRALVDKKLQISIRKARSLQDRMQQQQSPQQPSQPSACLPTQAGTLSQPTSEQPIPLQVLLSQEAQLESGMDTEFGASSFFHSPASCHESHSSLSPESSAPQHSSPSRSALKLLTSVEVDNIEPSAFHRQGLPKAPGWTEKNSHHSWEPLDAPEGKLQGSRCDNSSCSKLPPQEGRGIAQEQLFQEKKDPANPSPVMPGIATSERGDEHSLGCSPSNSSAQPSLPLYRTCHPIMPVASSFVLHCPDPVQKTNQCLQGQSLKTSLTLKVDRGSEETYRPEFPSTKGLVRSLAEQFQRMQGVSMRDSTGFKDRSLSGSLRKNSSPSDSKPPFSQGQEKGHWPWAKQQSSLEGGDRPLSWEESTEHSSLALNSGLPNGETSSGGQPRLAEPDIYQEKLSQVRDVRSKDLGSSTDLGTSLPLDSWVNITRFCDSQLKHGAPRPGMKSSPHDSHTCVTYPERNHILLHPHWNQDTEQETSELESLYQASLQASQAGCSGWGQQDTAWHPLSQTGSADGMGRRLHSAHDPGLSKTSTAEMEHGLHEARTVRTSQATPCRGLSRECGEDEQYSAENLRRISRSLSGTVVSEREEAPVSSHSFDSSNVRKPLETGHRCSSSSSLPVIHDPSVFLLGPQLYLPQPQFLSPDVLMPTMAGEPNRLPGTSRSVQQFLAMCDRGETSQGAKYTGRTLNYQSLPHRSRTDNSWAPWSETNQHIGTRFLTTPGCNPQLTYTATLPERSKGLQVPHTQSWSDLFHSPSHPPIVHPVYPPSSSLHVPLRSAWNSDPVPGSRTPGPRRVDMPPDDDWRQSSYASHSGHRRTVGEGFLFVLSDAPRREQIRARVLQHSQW

CC(C)n1nccc1NC(=O)CCl
inactive: [1] -0.0446 | [2] 0.0362 | [3] -0.313 | [4] -0.375 | [5] 0.00439 | [6] 0.614 | [7] -0.278 | [8] -0.493
